Screens: PubChem BioAssay, National Center for Advancing Translational Sciences (NCATS)
Hits are enriched below; roughly 3.6% of the tested compounds scored in any of these assays.
AmpC inh detg – qHTS Inhibitors of AmpC Beta-Lactamase (assay with detergent); P00811; AmpC hydrolysis of nitrocefin, absorbance 480 nm, 0.01% Triton; Potency, µM (series often up to 114 µM), most hits filed as inhibitors; 370,000 tested, 0.041% active; note: nearly all actives have a fitted effect of over 25% in size
Target sequence (P00811 whole entry, looked up): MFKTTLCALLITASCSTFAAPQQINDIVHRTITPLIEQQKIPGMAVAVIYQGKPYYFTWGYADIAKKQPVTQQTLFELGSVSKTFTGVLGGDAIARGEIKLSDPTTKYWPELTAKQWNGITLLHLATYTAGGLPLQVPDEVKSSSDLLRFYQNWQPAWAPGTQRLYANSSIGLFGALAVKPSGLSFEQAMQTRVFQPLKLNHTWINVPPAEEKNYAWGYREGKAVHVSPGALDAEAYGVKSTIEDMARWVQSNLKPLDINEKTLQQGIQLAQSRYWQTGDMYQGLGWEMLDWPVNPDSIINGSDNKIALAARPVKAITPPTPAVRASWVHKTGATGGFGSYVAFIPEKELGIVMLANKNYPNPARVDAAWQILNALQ
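20 mM phosphate pH 7.0 + 0.01% (detergent screen) or 0.0001% Triton X-100; 5.3 nM AmpC reagent; cpd preinc 15 min RT; nitrocefin (800 uM stock) to start; A480 q20 s × 4 min; Activity was normalised to no-enzyme and no-compound control wells.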
FBPA Giardia inh – qHTS Assay for Inhibitors of Fructose-1,6-bisphosphate Aldolase from Giardia Lamblia; Potency, µM (highest dose often 59.6 µM), most hits filed as inhibitors; purified Giardia FBPA; A8B2U2; 290,000 tested, 0.71% active; note: nearly all actives have a fitted effect of over 55% in size
Target sequence (A8B2U2 whole entry, looked up): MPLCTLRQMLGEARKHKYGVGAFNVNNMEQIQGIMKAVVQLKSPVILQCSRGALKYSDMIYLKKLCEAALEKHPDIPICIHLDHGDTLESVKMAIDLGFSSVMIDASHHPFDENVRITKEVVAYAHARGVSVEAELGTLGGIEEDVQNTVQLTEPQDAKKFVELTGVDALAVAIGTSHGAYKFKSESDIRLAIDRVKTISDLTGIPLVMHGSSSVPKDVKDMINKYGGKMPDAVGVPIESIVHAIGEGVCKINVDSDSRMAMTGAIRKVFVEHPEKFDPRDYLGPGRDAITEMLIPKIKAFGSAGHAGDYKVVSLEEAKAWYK
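Giardia FBPA (40 nM reagent) was preincubated 10 min at RT with compound (up to 57.5 uM final), then substrate plus GAPDH/TPI/NAD/arsenate coupling system with diaphorase/resazurin was added; resorufin fluorescence (525/598 nm) was read after 20 min.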
AmpC inh no detg – qHTS Inhibitors of AmpC Beta-Lactamase (assay without detergent); P00811; AmpC nitrocefin hydrolysis, absorbance 480 nm, 0.0001% Triton; Potency, µM (doses to about 57.1 µM), actives largely listed as inhibitors; 330,000 tested, 0.52% active; AID 485341, 2010; note: nearly all actives have a fitted effect of over 20% in size
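AmpC (5.3 nM in the dispensed reagent) in 20 mM phosphate pH 7.0 with 0.01% (detergent screen) or 0.0001% Triton X-100 was preincubated with compounds for 15 min at room temperature. Nitrocefin was then added from an 800 uM solution, and hydrolysis was followed at 480 nm.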
Sm TGR inh – qHTS Assay for the Inhibitors of Schistosoma Mansoni Peroxiredoxins; Schistosoma mansoni thioredoxin glutathione reductase (TGR), Q962Y6; purified TGR, DTNB reduction, TNB absorbance 405 nm; Potency, µM (highest dose often 114 µM), actives largely listed as inhibitors; 360,000 tested, 3% active; AID 485364, 2010; note: nearly all actives have a fitted effect of over 60% in size
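TGR 20 nM + NADPH 100 uM (dispensed conc.), cpd preinc 15 min RT; start with NADPH (500 uM addition) then DTNB (15 mM addition). Kinetic TNB absorbance, 405 nm filter. Four-parameter Hill fit across titration.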
A number is an active result; i = inactive; ? = inconclusive; nt = no result shown; ! = a repeat was not active; [ ] = remark or other dose. Calls come from the whole dose curve; as a rule, active = well fitted curve in the direction sought with a large enough effect; inconclusive = small, poorly fitted or top-dose-only effect, or another doubt; inactive = no such curve, though single readings can be large; an effect the other way counts as inactive or inconclusive.

SMILES	AmpC inh detg	FBPA Giardia inh	AmpC inh no detg	Sm TGR inh
COc1ccc(C(=O)N2CCCC(CO)(Cc3ccccc3C)C2)o1 (stereo not given)	i	nt	i	45µM
O=C(CN1C(=O)COc2ccc(S(=O)(=O)N3CCOCC3)cc21)N1CCN(c2ccc(F)cc2)CC1	i	nt	nt	i
CC(=O)Nc1ccc(Br)c(Cl)c1	i	i	i	i
Cc1nn(CCC(=O)N2CCN(c3ccccc3)CC2)c(C)c1S(=O)(=O)N1CCCC1	i	nt	nt	i
Cc1cccc(C)c1NC(=O)CC1SC2=NCCN2C1=O (stereo not given)	i	i	i	25µM
Fc1cccc(NC(=S)NC2CCCCCCC2)c1	i	nt	13µM	i
O=C(/C=C\c1ccc(-c2ccccc2)o1)c1ccccc1	?	i	i	11.2µM
CC(=O)c1cccc(CN2CCN(Cc3ccc(F)cc3)C(CCO)C2)c1 (stereo not given)	i	i	i	44.7µM
C[C@H]1Cc2c(-c3ccccc3)nc3c(c2CO1)CN(S(=O)(=O)c1ccc(C#N)cc1)CC3	nt	i[12.9 µM]	nt	nt
O=C(NC(=S)Nc1ccc2c(c1)OCCO2)c1ccc(F)cc1Cl	79µM	i	i	?
O=C(NC(=S)Nc1ccccc1Cl)C1CC1	i	nt	i	45µM
O=C(CCc1ccc(O)c(O)c1)N/N=C/c1cc2c(cc1[N+](=O)[O-])OCO2	?	i	i	16µM
COc1ccc(N2CC(NC(=O)COc3ccccc3C)CC2=O)cc1OC (stereo not given)	i	nt	nt	i
COc1cc(NC(=O)C(C)C)ccc1NC(=O)c1ccco1	i	i	i	i
Cn1cccc1Cc1nnc(SCC(=O)N2CCCCCC2)n1-c1ccc(F)cc1	i	i	i	?
CC(/C=C/c1ccco1)=N/NC(=O)CNc1ccccc1C	i	i	i	35.5µM
CCOc1ccc(CCNC(=O)COC(=O)c2ccc(S(=O)(=O)N3CCCC3)cc2)cc1OCC	i	nt	i	i
COc1cccc(OC)c1OCc1cc(C2C3CCCC=C3C(C#N)=C(N)C2(C#N)C#N)c(C)cc1C (stereo not given)	i	?	i	39.8µM
Cc1ccc(-c2nnc(SCC(=O)N3CCc4ccccc43)o2)cc1	i	nt	nt	i
COc1ccc(CNC(=O)c2coc(=O)c3ccccc23)cc1	i	i	i	i
O=C(CCn1c(=O)c2cccn2c2cccnc21)N1CCN(c2cccc(Cl)c2)CC1	i	nt	i	i
CN(C)c1ccc(N=Cc2ccco2)cc1	i	2.8µM	i	32µM
COc1ccccc1CN1CC(C(=O)N(C)Cc2ccncc2C)CCC1=O (stereo not given)	i	nt	i	i
Cc1ccc(NC(=O)COc2ccc(C(=O)c3ccccc3)cc2)c(O)c1	i	i	15.8µM	i
CCc1nnc(NC(=O)c2cc(-c3ccco3)nc3ccccc23)s1	i	i	?	15.8µM
SMILES	AmpC inh detg	FBPA Giardia inh	AmpC inh no detg	Sm TGR inh
O=C(CN1C(=O)CC(c2ccco2)Sc2ccccc21)Nc1ccccc1F (stereo not given)	i	i	i	25µM
CCOc1ccccc1NC(=S)NC(=O)C1CCCCC1	i	i	i	8.9µM
CC[C@]1(C(=O)OC)[C@H]2C(=O)N(C)C(=O)[C@H]2[C@H]2CN(C)C(=NC)N21	nt	nt	i	nt
CCC1NC(C(=O)O)Cc2c1[nH]c1ccccc21 (stereo not given)	i	nt	i	39.8µM
C/C(=N\NC(=O)c1cc2ccccc2cc1O)c1cccs1	i	i	?	i
c1ccc2nc3c(nc2c1)CCc1nonc1-3	i	i	i	i
COc1ccc(C(=O)c2ccc([N+](=O)[O-])cc2Cl)cc1	i	i	i	13µM
Oc1ccc2ccccc2c1CN1CCN(c2ccccc2F)CC1	i	i	i	11.2µM
CCn1cc(S(=O)(=O)Nc2cc(C)ccc2F)cn1	i	nt	i	i
Cc1cccc(NS(=O)(=O)c2ccc(C(=O)NCC(c3ccco3)N3CCCCC3)cc2)c1C (stereo not given)	i	nt	i	i
Cc1cc(C)c(S(=O)(=O)/N=C2\C=CC(=O)C(Cl)=C2)c(C)c1	?	?	5.01µM	3.98µM
C/C(=N\NC(=S)NC(C)C)c1ccccc1	?	i	i	0.398µM
CCc1ccc(C(=O)Cc2cc3cccc(OC)c3oc2=O)cc1	i	i	i	i
Cc1ccccc1Nc1nc(N)nc(CN2CCN(C(=O)c3ccccc3)CC2)n1	i	i	i	i
CCOc1ccc(C(=O)OCC(=O)NCc2ccco2)cc1OCC	?	i	i	44.7µM
O=C(NC(=S)Nc1ccc2c(c1)OCCO2)c1ccco1	i	?	i	16µM
COc1cc(/C=c2\s/c(=C(/C#N)C(=O)N3CCCC3)n(-c3ccccc3)c2=O)ccc1O	i	i	i	i[11.4 µM]
CCOc1ccc(C(c2c(O)cc(C)n(Cc3ccco3)c2=O)N2CCN(c3ccccc3)CC2)cc1 (stereo not given)	i	nt	nt	3.55µM
O=C1CC(Nc2ccc(N3CCOCC3)cc2)C(=O)N1c1ccccc1 (stereo not given)	i	i	i	35µM
N#CC1=C(N)Oc2cc(O)ccc2C1c1cccnc1 (stereo not given)	i	i	i	i
CC1Cc2cc(/C=C3/SC(=S)NC3=O)ccc2O1 (stereo not given)	i	i	i	i
Cc1ccc(S(=O)(=O)N2CCCCC2C(=O)Nc2ccc(N(C)C)cc2)cc1 (stereo not given)	nt	nt	i	nt
Cc1cccc(NC(=O)Cn2cc(C(=O)c3ccco3)c3ccccc32)c1C	i	nt	nt	i
O=C(CCS(=O)(=O)c1ccccc1)Nc1nc2cc3c(cc2s1)OCCO3	i	i	i	10µM
O=c1[nH]c(Nc2ccccc2)cc2ccccc12	i	i	i	16µM
SMILES	AmpC inh detg	FBPA Giardia inh	AmpC inh no detg	Sm TGR inh
CCc1cc(C(=O)N/N=C/c2ccc(OC)cc2)c2ccccc2n1	i	i	i	i
CCOc1ccccc1N1C(=O)CC(Nc2ccc(N3CCOCC3)cc2)C1=O (stereo not given)	i	i	i	18µM
CCOC(N)=O	nt	i	nt	nt
CSc1nnc(NC(=O)c2nc(S(=O)(=O)Cc3ccccc3)ncc2Cl)s1	i	nt	i	13µM
CC(OC(=O)CNC(=O)C1CCCCC1)C(=O)NCc1ccccc1 (stereo not given)	nt	nt	i	nt
CCOC(=O)c1ccc(-n2c(CN3CCC(O)CC3)nc3ccc([N+](=O)[O-])cc3c2=O)cc1	i	i	i	13µM
CC(NC(=O)/C(C#N)=C/c1ccc([N+](=O)[O-])o1)c1ccccc1 (stereo not given)	i	?	i	1.3µM
COc1ccccc1NC(=O)Cn1c(=O)oc2ccccc21	i	i	0.4µM	i
COc1ccc(N2CCN(CC(=O)c3ccc(O)c(C)c3O)CC2)cc1	i	i	i	?
CCC(=O)N(Cc1ccc(S(N)(=O)=O)cc1)C1CC(=O)N(c2ccc(OC)cc2)C1=O (stereo not given)	i	i	?	28.2µM
CC1(C)CC(=O)c2c(oc3c(Cl)cc(NS(=O)(=O)c4ccc(Br)cc4)cc23)C1	i	nt	nt	i
CCN(CC)CCOc1cccc(C(C)C)c1	?	i	i	i
Cc1ccc(C(=O)OCC(=O)NCc2ccco2)cc1	?	i	i	i
